Compounds without any hit were thinned out: in the full panel of roughly 83,000, 20% have a hit.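 48-hour exposure, single concentration, 96-well plates; percent growth endpoint where 0 means no net growth. Active: below 10.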 Unmarked numbers belong to inactive results. The source made the active and inactive calls.

The test system of one test is A498 renal. The test can be described thus: NCI-60 one-dose screen, 48 h (100 = growth as untreated, 0 = no growth, -100 = all killed). The settings on record: 10 µM unless noted.
In the case of `CNC(=O)Nc1ccc(Nc2cc(-c3ccc(-n4cccn4)cc3)[nH]n2)c(C)c1`, the growth is 129%. Still for that read-out and setting: then `O=C(CCCCCCNC(=O)c1csc(Br)n1)NO`, with -4.04% (active).

On to `NS(=O)(=O)c1ccc(Nc2nc(N/N=C/c3ccc4c(c3)OCO4)nc(Nc3ccccc3)n2)cc1`, for which the growth is 51.1%.

For `CCc1cc2c(cc1Cl)nc1c(=O)[nH]c(=O)nc-1n2CCOCC(C)C`, the growth was 76.4%. The same measure, in the same setting: then `COc1cc(C(=O)c2cc(C(C)=O)c3cccc(C)n23)cc(OC)c1OC`, with 21.9%; and `Nc1ncc(-c2ccc3ncnc(NCc4ccccc4)c3c2)cn1`, with 22.4%. Still for that read-out and setting: then `COc1ccc2c(c1)c(-c1nn3cc(-c4ccncc4)nc3s1)cn2C`, with 83.7%.

Another test deals with CCRF-CEM leukemia. The description is as above. Particulars: 10 µM unless noted.
In the case of `C#C[C@]1(O)CC[C@H]2[C@@H]3CC=C4c5sc(N(C)c6ccccc6)nc5CC[C@]4(C)[C@H]3CC[C@@]21C`, the growth was 44.3%. Same read-out and setting: the same measure for `CC(=O)c1c([Si](C)(C)C)c2cc(C#N)ccn2c1C(=O)c1ccc(Br)cc1`: 91.8%; for `O=C(CSc1nc2ccccc2c(=O)n1-c1ccc(Cl)c(Cl)c1)Nc1ccc(S(=O)(=O)Nc2ccc(Cl)nn2)cc1`: 97%. In the case of `C#CCN(C)CCCOc1ccc(NCc2ccc(/C=C/C(=O)NO)cc2)cc1Cl`, the growth was 10.7%. Same read-out and setting: then `O=C(NNc1nc2cc(F)cc(F)c2n2cccc12)c1cccnn1`, with 6.41% (active); and `COc1ccc(/C(=N\NC(N)=S)c2ccc(Cl)cc2)cc1OC`, with 25.6%; and `COc1ccc(-c2c(C(N)=O)c(N)n(Cc3nc4ccccc4[nH]3)c(=O)c2C#N)c(OC)c1`, with 107%.
